# Compound activity deposited in PubChem BioAssay by National Center for Advancing Translational Sciences (NCATS).
# AmpC detergent = inhibitors of E. coli AmpC beta-lactamase with detergent. P00811. AmpC hydrolysis of nitrocefin, absorbance 480 nm, 0.01% Triton. Potency, µM (top dose mostly 114 µM), for inactives: at the top dose activity change, negative = inhibition, usual class: inhibitors. actives 0.041% (n = 370,000);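 also: 0% = no-compound wells and -100% = no-enzyme wells; nearly all actives have a fitted effect of over 25% in size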
# Target sequence (P00811 whole entry, looked up): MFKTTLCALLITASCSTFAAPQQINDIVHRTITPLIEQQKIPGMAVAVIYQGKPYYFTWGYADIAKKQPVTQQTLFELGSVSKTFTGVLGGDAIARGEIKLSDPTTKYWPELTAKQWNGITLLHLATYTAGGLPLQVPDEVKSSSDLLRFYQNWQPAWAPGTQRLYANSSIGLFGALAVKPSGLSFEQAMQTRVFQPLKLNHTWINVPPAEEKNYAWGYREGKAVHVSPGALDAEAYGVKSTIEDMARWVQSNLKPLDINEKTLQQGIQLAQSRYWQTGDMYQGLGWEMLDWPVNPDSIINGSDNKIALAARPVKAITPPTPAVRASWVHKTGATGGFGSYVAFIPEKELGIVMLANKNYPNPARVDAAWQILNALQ
#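 AmpC (5.3 nM in the dispensed reagent) in 20 mM phosphate pH 7.0 with 0.01% (detergent screen) or 0.0001% Triton X-100 was preincubated with compounds for 15 min at room temperature. Nitrocefin was then added from an 800 uM solution, and hydrolysis was followed at 480 nm.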
# Sm TGR inh = inhibitors of Schistosoma mansoni thioredoxin glutathione reductase | Q962Y6 | purified TGR, DTNB reduction, TNB absorbance 405 nm | Potency, µM (top dose mostly 114 µM), for the others: at the highest dose activity change, negative = inhibition, most hits filed as inhibitors | actives 3% (n = 360,000) | AID 485364; also: nearly all actives have a fitted effect of over 60% in size
#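 TGR 20 nM + NADPH 100 uM (dispensed conc.), cpd preinc 15 min RT; start with NADPH (500 uM addition) then DTNB (15 mM addition). Kinetic TNB absorbance, 405 nm filter. Four-parameter Hill fit across titration.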
# FMDV antiviral = foot and mouth disease virus antiviral activity. FMDV antiviral cell-based qHTS. AID 1159524. Potency, µM (top dose mostly 57.9 µM), for the others: at the top dose activity change, negative = inhibition, actives largely listed as inhibitors. actives 1.2% (n = 410,000); calls by dose curve; tested in HEK293T cells; also: read-out not given here; nearly all actives have a fitted effect of over 45% in size
# AMA1-RON2 inh = AMA1-RON2 (P. falciparum) interaction inhibition; Potency, µM (doses to about 58.2 µM), inactives show top-dose activity change, negative = inhibition, actives largely listed as inhibitors; AlphaScreen AMA1-biotinylated RON2 peptide binding; actives 0.2% (n = 360,000); AID 720542;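 also: 0% = vehicle wells and -100% = peptide control; nearly all actives have a fitted effect of over 45% in size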
#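 AMA1 (3D7) with his tag at 25 nM final met compounds first, then biotinylated RON2 peptide at 25 nM; detection used donor plus acceptor beads, 10 µg/mL apiece, read by AlphaScreen after 30 min at room temperature.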
# AmpC no deterg = inhibitors of E. coli AmpC beta-lactamase without detergent. P00811. AmpC nitrocefin hydrolysis, absorbance 480 nm, 0.0001% Triton. Potency, µM (highest dose often 57.1 µM), for the others: at the highest dose activity change, negative = inhibition, actives largely listed as inhibitors. actives 0.52% (n = 330,000). AID 485341;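 also: plate controls were no compound for no effect and no enzyme for full effect; nearly all actives have a fitted effect of over 20% in size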
#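 AmpC (5.3 nM in the dispensed reagent) in 20 mM phosphate pH 7.0 with 0.01% (detergent screen) or 0.0001% Triton X-100 was preincubated with compounds for 15 min at room temperature. Nitrocefin was then added from an 800 uM solution, and hydrolysis was followed at 480 nm.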
# An asterisk follows results filed as active; ? = inconclusive; . = no result shown. Sampled rows, rich in hits. Any-hit rate of the full collection: about 4.1%. Unless noted, calls follow the shape of the dose curve; as a rule, active = well fitted curve in the direction sought with a large enough effect; inconclusive = small, poorly fitted or top-dose-only effect, or another doubt; inactive = no such curve, though single readings can be large; an effect the other way counts as inactive or inconclusive. Unless noted, % is scaled to controls: 0 for no effect and ±100 for the full control effect; potency is read from the fitted curve at half-maximal effect.
SMILES,AmpC detergent,Sm TGR inh,FMDV antiviral,AMA1-RON2 inh,AmpC no deterg
CSc1nnc(CNC(=O)c2cccc3ccccc23)n1-c1ccccc1C,.,.,1%,.,.
COc1ccccc1NC(=O)Cn1c(CCC(=O)O)ccc1-c1ccc(C)cc1,1%,-24%,3%,-15%,-20%
O=C(Nc1ccc2oc(-c3cccnc3)nc2c1)c1ccc(-c2ccc(Cl)cc2)o1,3%,32µM*,12%,.,.
CC1=C(C(=O)OCc2ccccc2)C(c2ccccc2Br)NC(=O)N1 (centres undefined),-13%,4%,28µM*,6%,-16%
O=C(NCc1ccco1)/C(=C\c1ccco1)NC(=O)c1ccc(Br)o1,?,28µM*,17%,-3%,-18%
c1ccc2cc(N3CCCCC3)ccc2c1,.,.,33%,16%,.
CC(=O)c1cccc(OCC(=O)c2cc(C)n(-c3cc(C)on3)c2C)c1,-3%,-28%,22µM*,-30%,13%
Oc1ccc(/C=N/Nc2ccnc3cc(Cl)ccc23)c(O)c1O,-9%,-28%,-11%,23%,-59%
COc1ccc(C(=O)N2CCC3(CCCN(Cc4cc(C(F)(F)F)cc(C(F)(F)F)c4)C3)CC2)cc1,.,.,-7%,.,.
O=C(/C=C/NCC(=O)c1ccccc1)c1ccc(Br)cc1,0%,20µM*,55%,-3%,-35%
COc1ccc(-c2csc(NC(=O)C3CCN(C(=O)c4ccc(F)cc4)CC3)n2)cc1OC,1%,1%,35µM*,-12%,166%
Cn1cc(Br)c(C(=O)NNC(=O)c2cccc(Br)c2)n1,-14%,35µM*,15%,49%,-16%
O=C(Nc1ccc(C(=O)N2CCCC2)cc1)C1CCCCC1,.,.,19%,17%,.
O=C(NCc1ccco1)/C(=C\C=C\c1ccccc1)NC(=O)c1ccco1,1%,0%,14%,-14%,-35%
COc1cccc(C(=O)Nc2cccc(C(=O)OCc3cc(=O)n4c5c(sc4n3)CCCC5)c2)c1,14%,8%,1%,.,.
CCNc1ncc2nc(-c3ccccc3)c(=O)n(Cc3ccc(F)cc3)c2n1,.,.,-4%,.,.
Cc1nc2ccccc2c2c1CC(C(C)(Cl)Br)O2 (centres undefined),2%,-8%,8.9µM*,-16%,24%
CC1CCN(CC(CS(=O)(=O)c2ccc([N+](=O)[O-])cc2)N2CCC(C)CC2)CC1 (centres undefined),-6%,2.5µM*,28µM*,-15%,-13%
O=C(Nc1cccnc1)c1ccc(S(=O)(=O)c2ccc(Cl)cc2)cc1,1%,-6%,28µM*,-2%,-7%
O=C(c1cc(-c2cccc(Cl)c2)nc2ccccc12)N1CCN(c2ccccn2)CC1,1%,17%,-29%,-20%,34%
O=C(CCCc1c[nH]c2ccccc12)N1CCN(S(=O)(=O)c2cccs2)CC1,0%,-14%,25µM*,-23%,-13%
COc1ccccc1N1CCN(C(=O)CSc2nnc3n2C(C)(C)Cc2ccccc2-3)CC1,?,-1%,16µM*,6%,95%
O=C(CN1C(=O)COc2ccc(S(=O)(=O)NC3CCCC3)cc21)NCc1ccc(Cl)cc1,15%,6%,13%,.,.
COc1cc(CN2CCNC(=O)C2CC(=O)NCCC2=CCCCC2)cc(OC)c1 (centres undefined),0%,40µM*,13%,-1%,76%
CC1(C)S[C@@H]2[C@H](NC(=O)COc3ccccc3)C(=O)N2C1C(=O)OCC1CCCCC1 (some centres undefined),.,.,-14%,-3%,.
SMILES,AmpC detergent,Sm TGR inh,FMDV antiviral,AMA1-RON2 inh,AmpC no deterg
Cc1cccc(CNC(=O)CN2C(=O)CCCc3ccccc32)c1,23%,5%,7%,.,.
COc1ccc(C2c3cccn3CCN2S(=O)(=O)c2ccc([N+](=O)[O-])cc2)cc1 (centres undefined),5%,?,-30%,.,.
Cc1oc(-c2ccccc2NC(=O)c2ccccc2)nc1CNC(=O)c1cccc(-n2cccn2)c1,.,.,1%,.,.
CN(C)c1cccc(NC(=O)C2Cc3c(-c4ccc(Cl)cc4)ccnc3O2)c1 (centres undefined),.,.,-26%,25µM*,.
COc1ccc(C2=NNC(c3cc(Cl)cc4c3OCOC4)C2)c(O)c1 (centres undefined),-4%,.,.,.,17%
CCN(c1ccc(OC)cc1)S(=O)(=O)c1c(C(=O)N2CCCCCC2)c(C)n(C)c1C,20%,-6%,-22%,.,.
